Laboratory results published in ChEMBL document CHEMBL3988442, “University of Dundee, Small-Polar-MMV Screening Library” (2021).
The campaign covered roughly 48,000 compounds. About 13,000 (27%) showed an effect of 50% or more. Some of the results follow.

test system: Wolbachia pipientis; experiment: Anti-Wolbachia Cell-Based Screen; type: functional; design: scale not given: in the data most compounds retested in dose-response had high values; details: 5 µM

| SMILES | Percent Effect |
| --- | --- |
| NCCn1nc(C2CCN(Cc3ccc(Cl)c(Cl)c3)C2)c2nccnc21 (stereo not given) | 1.426% |
| Cc1ccc(-c2nc(CN3CCOC(Cn4cccn4)C3)cs2)o1 (stereo not given) | -10.9% |
| Cc1ccccc1CNC(=O)CN1CCCC(Cc2nccn2C)C1 (stereo not given) | 107% |
| COCCn1nc(C(=O)N(C)Cc2cccnc2)ccc1=O | 131.6% |
| CNc1nc(CNC(=O)Nc2ccc(OC(C)C)cc2F)cs1 | 6.813% |
| CN1C(=O)COc2ccc(C(=O)Cn3cnc4ccsc4c3=O)cc21 | 115.3% |
| Cl.c1cc(CNCc2ccnc(N3CCOCC3)c2)c2c(c1)OCO2 | 16.56% |
| Fc1ccc(CN2CCC(c3noc(-c4cnccn4)n3)CC2)cc1F | 155.5% |
| CNC(=O)COC1COC2(CCN(c3ccc(C#N)cc3)CC2)C1.O=C(O)C(F)(F)F (stereo not given) | 4.884% |
| Cc1c(CNS(=O)(=O)c2cccc(COC(C)C)c2)cnn1C | -15.21% |
| Cc1nc(CN2C(=O)C[C@@H]3[C@@H]2CCN3Cc2cnn(C)c2)cs1 | 96.83% |
| COCC(=O)N1CCCC2(CCN(Cc3cccc(C)n3)C2=O)C1.O=C(O)C(F)(F)F (stereo not given) | -15.33% |
| COc1ccc(CN2CCC3(CC2)CC(CC(=O)NC(C)C)CO3)cc1.O=C(O)C(F)(F)F (stereo not given) | 102.4% |
| CCOCCNC(=O)Cc1cccc(I)c1 | 3.378% |
| CCn1nc(C)c(NC(=O)C(C)C)c1C | -2.093% |
| Cc1nc(SC2CCN(c3sccc3C#N)C2=O)oc1C (stereo not given) | 85.81% |
| COc1cc(Br)cc(CNC2CCCNC2=O)c1O (stereo not given) | -10.61% |
| CN1CCN(CC2CC2)C(=O)c2cnc(N3CCCCC3)nc21 | 8.561% |
| CC(C)Cn1[nH]cc/c1=N\C(=O)CN1CCOC(Cn2cccn2)C1 (stereo not given) | 19.87% |
| CCn1ccnc1CN1CCCC(CO)(Cc2cccc(Cl)c2)C1 (stereo not given) | -3.247% |
| CC(C)c1nnc2n1CCN(c1nc3ccccc3o1)C2 | 11.04% |
| CC(C)Sc1ccc(C(C)Nc2nc3c(cnn3C)c(=O)[nH]2)cc1 (stereo not given) | -4.166% |
| COc1cc(CN(C)C(=O)Nc2cc(C)on2)ccc1SC | -6.064% |
| COc1cc(C#N)ccc1OCC(=O)N(C1CC1)C(C)c1ccco1 (stereo not given) | -6.369% |
| CN1CC(Nc2nc3c(cnn3-c3ccccc3)c(=O)[nH]2)CCC1=O (stereo not given) | 9.222% |

| SMILES | Percent Effect |
| --- | --- |
| CN1CCCC(CCCc2cccnc2)(C(N)=O)C1 (stereo not given) | 112% |
| N#Cc1ccc(F)c(CN2CCCC2Cn2cncn2)c1 (stereo not given) | 0.2616% |
| Cc1cc(C)c(Cn2cncn2)cc1CN1CCC(CN)C1 (stereo not given) | -0.9295% |
| CCc1nnc2n1CCN(C(=O)c1cc3ccc(F)cc3nc1C)C2 | 4.903% |
| NCCN1CCC(c2nnc(Cn3ccnc3)n2C2CC2)CC1 | 3.949% |
| CC(C)CC(=O)N1CC(=O)c2sc(Nc3ccc(F)cc3)nc2C1 | 97.08% |
| Fc1cccc(CN2CCC3(CCCN3c3ncccn3)CC2)c1.O=C(O)C(F)(F)F | 103.6% |
| Cc1noc(C)c1CN1C[C@@H](C(=O)O)[C@H](c2ccccc2)C1 | -10.93% |
| Cc1ccc(C)c(CS(=O)(=O)CC(=O)N(C)Cc2cccc(F)c2)c1 | -31.79% |
| CNC(=O)c1cccc(CNC(C)c2cc(C)ccc2OC(F)F)c1 (stereo not given) | 2.562% |
| COCC(C)(O)CNC(=O)COc1ccccc1OC (stereo not given) | 1.741% |
| CC(=O)NCCNC(=O)c1sc(-c2ccc(Cl)s2)nc1C | -4.935% |
| Cc1nnc([C@H]2C[C@H]3OCC[C@H]3N(S(=O)(=O)CC(C)C)C2)o1 | -13.43% |
| CN(Cc1cc(=O)c(O)co1)C1CCN(c2ccc(F)cc2)CC1 | -14.07% |
| CC(O)CN1CCN(C(=O)c2ccnc(N(C)C)c2)CC1 (stereo not given) | -11.32% |
| O=C(CCC1CCCO1)NCCCC(=O)Nc1ccc(Cl)cc1 (stereo not given) | 132.9% |
| Cn1ccnc1CN1CCCN(C(=O)C2(C#N)CCCCC2)CC1 | -11.9% |
| Cc1ccc(C(=O)Nc2cc(C(N)=O)ccc2CN(C)C)cc1Cl | -14.19% |
| O=C(Cn1ccc(=O)[nH]c1=O)Nc1ccccc1F | -14.53% |
| Cc1cc(CNS(C)(=O)=O)ccc1N(C)C | 110.2% |
| Cc1ccc2nc(C)cc(C(=O)N3C[C@H]4CCC[C@@]4(CO)C3)c2c1 | -30.24% |
| CN(CC(=O)Nc1nc2c(s1)CCC2)C(=O)c1cccs1 | 12.75% |
| Cc1ccc(C2(CN3CCCC3)CCNCC2)nc1 | 5.469% |
| O=C1N(Cc2cccc(F)c2)CCC12CCCN(c1ncc(F)cn1)C2 (stereo not given) | 102% |
| O=C(NCc1ccco1)[C@@H]1COC[C@H]2CN(c3ncc(F)cn3)C[C@H]21.O=C(O)C(F)(F)F | 0.4075% |

| SMILES | Percent Effect |
| --- | --- |
| O=C(COc1ccc(C(F)(F)F)cc1)NS(=O)(=O)c1cccnc1 | -2.745% |
| CCN(CC)CCNC(=O)c1cc(C(C)C)nc(N2CCCC2)n1 | 3.007% |
| CCN(C)C(=O)[C@H]1C[C@@](CC(C)C)(C(=O)OC)N(C)[C@H]1c1cccnc1 | 5.067% |
| COc1ccc(Br)cc1CN(C)C(C)c1nc(C(C)C)no1 (stereo not given) | 18.35% |
| CN(C)c1ncccc1C(=O)N1CCCN(c2cccnn2)CC1 | -6.134% |
| Cc1cc2cc(C(=O)N[C@@H]3CC[C@@H](N4CCOCC4)[C@@H]3O)ccc2o1 | -19.97% |
| Cc1nc(O)cc(CCNC(=O)CC[C@@H]2CCCN3CCCC[C@H]23)n1 | -10.54% |
| COc1ccccc1CC(=O)NS(=O)(=O)c1cncc(Br)c1 | 1.416% |
| CS(=O)(=O)Cc1nc(CNc2ccc(F)c(F)c2)cs1 | 12.98% |
| CCN(C)C1COC2(CCN(C(=O)c3ccc(Cl)cc3)CC2)C1.O=C(O)C(F)(F)F (stereo not given) | -12.32% |
| CC(=O)NCCC(=O)N(C/C=C/c1ccccc1)CCO | 2.612% |
| CCN(CC)C(=O)Nc1ccc(N2CCSCC2)cc1C | -12.7% |
| CC(C)c1nc(C2CCCN(C(=O)CCCn3cncn3)C2)no1 (stereo not given) | 2.854% |
| CC(C)n1c2ccccc2c2c1cc(C(=O)N(C)C)n2C(=O)N(C)C | 90.72% |
| Cn1c(CS(=O)(=O)Cc2ccc(Cl)cc2)cc(=O)n(C)c1=O | 5.826% |
| COc1ccc(CCN2CCCC(n3cncn3)C2)cc1 (stereo not given) | -2.484% |
| Cc1ccc(NC2CCN(C(=O)CCc3ccncc3)CC2)nn1 | 118.5% |
| CCN(Cc1nc(COC)no1)C[C@]1(O)CCCN2CCCC[C@@H]21 | -7.865% |
| O=C(O)C(F)(F)F.O=C(O)C(F)(F)F.O=C1COC2(COCCN(Cc3cccnc3)C2)CN1c1ccoc1 (stereo not given) | -8.923% |
| CCN(CC)c1ccc(CNC(=O)C2(C)CCOCC2)cc1F | 25.87% |
| CC(C)Cc1nc(COc2ccc(N(C)C(N)=O)cc2)no1 | -36.1% |
| O=C(NCC1CCN(C(=O)c2ccoc2)CC1)c1ccccc1Br | -10.47% |
| COC(C)c1noc(CN(C)c2ncccn2)n1 (stereo not given) | -22.13% |
| CCc1ccc(C2CC(=O)Nc3n[nH]cc32)o1 (stereo not given) | 13.18% |
| CC(CCCC(C)(C)O)Nc1ccc(-c2nccn2C)nn1 (stereo not given) | 6.201% |

| SMILES | Percent Effect |
| --- | --- |
| COc1ccc(Cl)cc1C(=O)N1C[C@@H](NC(=O)N(C)C)[C@H](C(C)C)C1 | 96.11% |
| COC(=O)c1ccccc1NS(=O)(=O)c1c(C)nn(C)c1C | 21.66% |
| CC(c1cccnc1)N(C)Cc1csc(-c2ccccn2)n1 (stereo not given) | 4.015% |
| CN(Cc1ccccc1)CC(C)(C)NC(=O)c1ccon1 | 7.047% |
| CCc1nc(C2CCCN(c3ncc(Br)cn3)C2)no1 (stereo not given) | -4.032% |
| Cc1ccc(-c2cc(C(=O)N(C)Cc3noc4c3CCCC4)[nH]n2)o1 | 119% |
| COCC1CN(C(=O)Nc2cc(-n3cccc3)ccc2F)CCO1 (stereo not given) | 0.4358% |
| c1cc(C2CCN(c3cnccn3)CC2)ncn1 | 111.8% |
| CN(CC1(CO)CCCC1)c1nc2c(c(=O)[nH]1)Cc1ccccc1OC2 | 6.752% |
| Cc1cc2c(c(=O)n1CCC(=O)O)C=CC(C)(C)O2 | 159.6% |
| CCn1ccc(C(=O)NCCCN2CCOCC2)n1 | -2.896% |
| CNc1cccc(C2CCCN(C(=O)Cc3ccccc3)C2)n1 (stereo not given) | 110.2% |
| Cl.Cn1nc(C2CCCN(Cc3ccc(F)cc3)C2)c2nccnc21 (stereo not given) | 103.8% |
| Cc1nc(C)c(C(=O)N2CCCC(n3ccnc3C)C2)s1 (stereo not given) | 110.6% |
| Cc1cccc(C(=O)N2CCc3c(COCC4CC4)cncc3C2)n1 | -8.984% |
| Cc1ncc(CN(C)C2CCCN(c3cccnn3)C2)s1 (stereo not given) | 87.88% |
| COc1ccc(C)cc1C(C)NC(=O)Cn1ccc(=O)n(C)c1=O (stereo not given) | 121.4% |
| CCOC(=O)C1CN(CC2CC2)Cc2ncn(CC)c21.O=C(O)C(F)(F)F (stereo not given) | 1.772% |
| Cc1noc(-c2ccc(N3CCCC(C(N)=O)C3)nc2)n1 (stereo not given) | -1.352% |
| Cc1cccnc1[C@H](C)NC(=O)c1cccc(CC2CCNCC2)c1 | -20.86% |
| CN1CCC2(CC1)CN(C(=O)c1onc3ccccc13)CCCN2C | 72.92% |
| COC(=O)[C@H]1CN(C(=O)NC(C)C)CCN1C(=O)CSC | 4.68% |
| O=C(NC1CCC1)[C@H]1C[C@@H]2CN(S(=O)(=O)c3ccccc3)C[C@H]1O2 | 5.233% |
| CC(=O)N1CCN(C2CCCCc3ccccc32)CC1 (stereo not given) | -7.249% |
| COCc1noc(-c2ccc(N3CCCC3c3ccc(F)cc3)nc2)n1 (stereo not given) | 17.95% |
